From the supplement of paper PMC12350171
Where a name gives a salt, the structure may show the parent alone.

Legend:
Conditions in all cases: 20 µM
[1] = tested on: Haemophilus parainfluenzae; experiment: growth AUC normalised to DMSO control (fraction of control); higher = less growth inhibition, active = hit call of the paper
Summary of the method: (§1)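 Three biological replicates were carried out, with OD578 read hourly for 24 h. Before inoculation at a starting OD578 of 0.01, pathogens were passaged anaerobically twice; plates were pre-reduced mGAM containing 20 μM compound and 1% DMSO, sealed with breathable membranes, and the Haemophilus parainfluenzae medium carried added hemin and NAD. Area under each growth curve was calculated by the trapezoidal rule up to the exponential-to-stationary transition and normalised to DMSO controls on the same plate.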

[2] = tested on: Salmonella enterica typhimurium; experiment: as above
Summary of the method: as §1

Shigella flexneri = experiment: as above
Summary of the method: as §1

Vibrio cholerae = experiment: as above
Summary of the method: as §1

[3] = tested on: Yersinia pseudotuberculosis; experiment: as above
Summary of the method: as §1

P. vulgatus RND KO = experiment: growth AUC normalised to DMSO control (median) (fraction of control); higher = less growth inhibition, active = hit call of the paper
Summary of the method: (§2)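 Area under the growth curve, calculated by the trapezoidal rule up to entry into stationary phase, was normalised to vehicle wells on the same plate. Strains had been passaged twice overnight without oxygen and then grown in mGAM in 96-well plates from OD578 0.01, each with an approved-drug library compound at 20 μM in 1% DMSO. OD578 was read hourly over 24 h in an anaerobic incubator, and the median of three biological replicates is given.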

P. vulgatus WT = experiment: as above
Summary of the method: as §2

[4] = tested on: S. enterica typhimurium WT; experiment: as above
Summary of the method: as §2

[5] = tested on: S. enterica typhimurium tolC KO; experiment: as above
Summary of the method: as §2

Measured: growth AUC normalised to DMSO control
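Wherever growth AUC normalised to DMSO control (median) is given: active when median AUC fell below 0.1.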

COc1cc2c(c(OC)c1OC)-c1ccc(OC)c(=O)cc1[C@@H](NC(C)=O)CC2 [Colchicine]
inactive: [1] 0.981 | [2] 0.988 | Shigella flexneri 0.964 | Vibrio cholerae 0.98 | [3] 0.977 | P. vulgatus RND KO 0.988 | P. vulgatus WT 0.986 | [4] 1 | [5] 1.01

CC(Cc1ccccc1)NCCC(c1ccccc1)c1ccccc1 (stereo not given) [Prenylamine lactate]
inactive: [1] 1.05 | [2] 1.01 | Shigella flexneri 1.07 | Vibrio cholerae 1.02 | [3] 1.02 | P. vulgatus RND KO 1.04 | P. vulgatus WT 1.04 | [4] 0.993 | [5] 0.97

CN1[C@@H]2CC[C@H]1C[C@@H](OC(=O)[C@H](CO)c1ccccc1)C2 [(L) Hyoscyamine]
inactive: [1] 0.945 | [2] 0.983 | Shigella flexneri 1.04 | Vibrio cholerae 1.05 | [3] 1.01 | P. vulgatus RND KO 1 | P. vulgatus WT 1 | [4] 1.01 | [5] 1

CC1C=CC=CCCC=CC=CC=CC=CC(OC2OC(C)C(O)C(N)C2O)CC2OC(O)(CC(O)C(O)CCC(O)CC(O)CC(O)CC(=O)OC(C)C(C)C1O)CC(O)C2C(=O)O (stereo not given) [Nystatine]
inactive: [1] 0.988 | [2] 0.992 | Shigella flexneri 0.959 | Vibrio cholerae 0.994 | [3] 0.989 | P. vulgatus RND KO 0.988 | P. vulgatus WT 0.996 | [4] 0.997 | [5] 1

O=c1c2ccccc2[se]n1-c1ccccc1 [Ebselen]
inactive: [1] 0.874 | [2] 0.987 | Shigella flexneri 1.03 | Vibrio cholerae 0.999 | [3] 0.974 | P. vulgatus RND KO 1.04 | P. vulgatus WT 1.02 | [4] 1.02 | [5] 0.971

C[N+](C)(C)CCCCCCCCCC[N+](C)(C)C [Decamethonium bromide]
inactive: [1] 1.03 | [2] 1 | Shigella flexneri 1.03 | Vibrio cholerae 1.07 | [3] 1 | P. vulgatus RND KO 0.997 | P. vulgatus WT 1.07 | [4] 1.01 | [5] 1

CCN[C@@H](C)Cc1cccc(C(F)(F)F)c1 [Dexfenfluramine hydrochloride]
inactive: [1] 1.01 | [2] 0.995 | Shigella flexneri 1.02 | Vibrio cholerae 1.02 | [3] 0.995 | P. vulgatus RND KO 1 | P. vulgatus WT 1.02 | [4] 0.996 | [5] 1

NCC1(CC(=O)O)CCCCC1 [Gabapentin]
inactive: [1] 0.891 | [2] 1.01 | Shigella flexneri 1.05 | Vibrio cholerae 1.03 | [3] 1.01 | P. vulgatus RND KO 1.04 | P. vulgatus WT 1.04 | [4] 1.01 | [5] 1.01

COc1ccc2c(c1)[C@]13CCCC[C@@H]1[C@H](C2)N(C)CC3 [Dextromethorphan hydrobromide monohydrate]
inactive: [1] 1.02 | [2] 0.982 | Shigella flexneri 0.988 | Vibrio cholerae 0.955 | [3] 0.97 | P. vulgatus RND KO 1.02 | P. vulgatus WT 1 | [4] 0.995 | [5] 0.985

C=C1C[C@@H]2[C@H](CC[C@]3(C)C(=O)CC[C@@H]23)[C@@]2(C)C=CC(=O)C=C12 [Exemestane]
inactive: [1] 0.967 | [2] 0.985 | Shigella flexneri 0.953 | Vibrio cholerae 0.964 | [3] 1 | P. vulgatus RND KO 0.978 | P. vulgatus WT 0.969 | [4] 0.996 | [5] 0.935

C1CCc2nnnn2CC1 [Pentylenetetrazole]
inactive: [1] 1.01 | [2] 0.978 | Shigella flexneri 1.01 | Vibrio cholerae 1.04 | [3] 0.976 | P. vulgatus RND KO 1.03 | P. vulgatus WT 1.06 | [4] 1 | [5] 0.986

C#C[C@]1(O)CC[C@H]2[C@@H]3CCC4=CC(=O)CC[C@]4(C)[C@H]3CC[C@@]21C [Ethisterone]
inactive: [1] 1.02 | [2] 1.01 | Shigella flexneri 1.02 | Vibrio cholerae 1.02 | [3] 1 | P. vulgatus RND KO 1.05 | P. vulgatus WT 1.04 | [4] 1.02 | [5] 0.998

COc1ccc(CN2CCNCC2)c(OC)c1OC [Trimetazidine dihydrochloride]
inactive: [1] 1.02 | [2] 0.989 | Shigella flexneri 1.03 | Vibrio cholerae 1.02 | [3] 1.01 | P. vulgatus RND KO 1.01 | P. vulgatus WT 1.01 | [4] 0.997 | [5] 0.994

CN(C)[C@@H]1C(=O)C(C(N)=O)=C(O)[C@@]2(O)C(=O)C3=C(O)c4c(O)ccc(Cl)c4[C@@](C)(O)[C@H]3C[C@@H]12 [Chlortetracycline hydrochloride]
active: [1] 0.0445 | [2] 0.00172 | Shigella flexneri 0.0163 | Vibrio cholerae 0.0321 | [3] 0.0311 | P. vulgatus RND KO 0.0183 | P. vulgatus WT 0.0152 | [4] 0.00367 | [5] 0.00506

O=[N+]([O-])O[C@H]1CO[C@H]2[C@@H]1OC[C@H]2O[N+](=O)[O-] [Isosorbide dinitrate]
inactive: [1] 1.07 | [2] 1.03 | Shigella flexneri 1.02 | Vibrio cholerae 1.09 | [3] 1.01 | P. vulgatus RND KO 0.94 | P. vulgatus WT 0.94 | [4] 0.996 | [5] 1.01

CN(C)[C@@H]1C(=O)C(C(N)=O)=C(O)[C@@]2(O)C(=O)C3=C(O)c4c(O)cccc4[C@@](C)(O)[C@H]3C[C@@H]12 [Tetracycline hydrochloride]
active: [1] 0.0479 | [2] 0.00376 | Shigella flexneri 0.0389 | Vibrio cholerae 0.0365 | [3] 0.0501 | P. vulgatus RND KO 0.0124 | P. vulgatus WT 0.013 | [4] 0.0084 | [5] 0.00234

C[C@]12COC(=O)C[C@@H]1CC[C@@H]1[C@@H]2CC[C@@]2(C)[C@H]1CC[C@]2(C)O [Oxandrolone]
inactive: [1] 0.995 | [2] 1.01 | Shigella flexneri 1 | Vibrio cholerae 1 | [3] 0.963 | P. vulgatus RND KO 1.03 | P. vulgatus WT 1.05 | [4] 1.01 | [5] 0.991

CN1C[C@H](C(=O)N[C@]2(C)O[C@@]3(O)[C@@H]4CCCN4C(=O)[C@H](Cc4ccccc4)N3C2=O)C[C@@H]2c3cccc4[nH]cc(c34)C[C@H]21 [Dihydroergotamine tartrate]
inactive: [1] 1.04 | [2] 0.978 | Shigella flexneri 0.994 | Vibrio cholerae 1.02 | [3] 1.01 | P. vulgatus RND KO 0.989 | P. vulgatus WT 0.996 | [4] 1 | [5] 0.984

NC(=O)OCCCc1ccccc1 [Phenprobamate]
inactive: P. vulgatus RND KO 1.01 | P. vulgatus WT 1.02 | [4] 0.989 | [5] 0.991

Oc1ccc(Cl)cc1Cc1cc(Cl)ccc1O [Dichlorophen]
active: [5] 0.00799
inactive: P. vulgatus RND KO 0.641 | P. vulgatus WT 0.442 | [4] 0.915

CC[C@@]1([C@@H]2O[C@@H]([C@H]3O[C@@](O)(CO)[C@H](C)C[C@@H]3C)C[C@@H]2C)CC[C@H]([C@]2(C)CC[C@]3(C[C@H](O)[C@@H](C)[C@@H]([C@@H](C)[C@@H](OC)[C@H](C)C(=O)O)O3)O2)O1 [Monensin sodium salt]
inactive: P. vulgatus RND KO 0.261 | P. vulgatus WT 0.305 | [4] 1 | [5] 0.856

CC(C)=CC1C(C(=O)OCc2cccc(Oc3ccccc3)c2)C1(C)C (stereo not given) [Phenothrin]
inactive: P. vulgatus RND KO 1.01 | P. vulgatus WT 1.01 | [4] 0.998 | [5] 1.01

CC(C)(N)Cc1ccccc1 [Phentermine hydrochloride]
active: P. vulgatus RND KO 0.0617
inactive: [1] 1.02 | [2] 1.02 | Shigella flexneri 1.03 | Vibrio cholerae 1.04 | [3] 1.01 | P. vulgatus WT 0.458 | [4] 0.992 | [5] 0.996

C[C@]12C=CC(=O)C=C1CC[C@@H]1[C@@H]2CC[C@@]2(C)[C@H]1CC[C@]2(C)O [Methandrostenolone]
inactive: P. vulgatus RND KO 0.996 | P. vulgatus WT 0.998 | [4] 1.01 | [5] 0.982

C[N+]1(C)[C@@H]2CC[C@H]1C[C@@H](OC(=O)C(CO)c1ccccc1)C2 (stereo not given in full) [Methylatropine nitrate]
inactive: [1] 1.05 | [2] 1.01 | Shigella flexneri 1.03 | Vibrio cholerae 1.02 | [3] 1 | P. vulgatus RND KO 1.02 | P. vulgatus WT 1.04 | [4] 0.999 | [5] 1.02

CC[C@@H](CO)NC(=O)[C@@H]1C=C2c3cccc4[nH]cc(c34)C[C@H]2N(C)C1 [Methylergometrine maleate]
inactive: [1] 0.997 | [2] 0.985 | Shigella flexneri 0.966 | Vibrio cholerae 1.01 | [3] 0.998 | P. vulgatus RND KO 0.975 | P. vulgatus WT 0.952 | [4] 0.993 | [5] 1

CCN(CC)CCOC(=O)C(O)(c1ccccc1)c1ccccc1 [Benactyzine hydrochloride]
inactive: P. vulgatus RND KO 0.979 | P. vulgatus WT 0.997 | [4] 1.01 | [5] 1

Cc1cccc(C)c1NC(=O)CN1CCCC1=O [Nefiracetam]
inactive: P. vulgatus RND KO 1.01 | P. vulgatus WT 1.01 | [4] 1 | [5] 1

CCC1(C2=NCCN2)Cc2ccccc2O1 (stereo not given) [Efaroxan hydrochloride]
inactive: P. vulgatus RND KO 1.02 | P. vulgatus WT 1.03 | [4] 0.997 | [5] 0.999

CC(C)C[C@H](CN)CC(=O)O [Pregabalin]
inactive: P. vulgatus RND KO 0.971 | P. vulgatus WT 0.976 | [4] 0.991 | [5] 0.989
